In the library only some 2.1% were active in any assay of this set; here they are far more common.
FUS suppressor: FUS proteinopathy suppression in yeast; 390,000 tested, 0.24% active; AID 1347120; S. cerevisiae FUS-expressing, growth rescue, OD600, 24 h; Potency, µM (titrated, usually from 76.6 µM), actives largely listed as activators;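 note: plate controls were DMSO vehicle for no effect and reference control for full effect; nearly all actives have a fitted effect of over 55% in size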
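FUS-expressing yeast, raffinose-pregrown, induced in 2% galactose minimal medium at OD 0.005; compounds in a dilution series, 24hr at 30C. Growth restoration read as absorbance at 600 nm. CP55940 positive control, DMSO negative.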
TDP-43 yeast inh: TDP-43 toxicity inhibition in yeast; TDP-43 expressing yeast growth rescue, BacTiter-Glo, 24 h; 410,000 tested, 1.8% active; Potency, µM (titrated, usually from 46.1 µM), for inactives: at the top dose growth rescue (activation), actives largely listed as activators; note: % of control where 0% means no effect; nearly all actives have a fitted effect of over 50% in size
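Yeast cells expressing TDP-43 under galactose induction are exposed to compounds for 24 hr at 30 deg C. BacTiter-Glo luminescence measures growth, so protective compounds score as activators.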
Abeta yeast res: restores growth of yeast expressing A-beta42 peptide | yeast expressing A-beta42, growth rescue, OD600, 48 h; response scale: 0% DMSO, 100% iron-clioquinol control | Potency, µM (series often up to 46.1 µM), actives largely listed as activators | 410,000 tested, 0.063% active; note: nearly all actives have a fitted effect of over 55% in size
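Yeast A-beta toxicity model in growth medium with pinned compounds, 48 h at 30 C; growth read as absorbance at 600 nm. Normalized to FeCl3/clioquinol equimolar mix (positive) and DMSO (negative).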
aSyn rescue: rescues yeast growth from alpha-synuclein toxicity | Yeast expressing alpha-synuclein, growth rescue, BacTiter-Glo, 24 h | Potency, µM (titrated, usually from 46.1 µM), for the others: at the top dose growth rescue (activation), hits mostly activators | 370,000 tested, 0.14% active; note: % of control where 0% means no effect; nearly all actives have a fitted effect of over 65% in size
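Screening used galactose-induced yeast with toxic alpha-synuclein levels, exposed to compound for 24 hr at 30 deg C. Cell growth, read with BacTiter-Glo luminescence, gave the measured signal.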
Numbers without * were called inactive; i = inactive; ? = inconclusive; / = no result given. Calls come from the whole dose curve; as a rule, active = well fitted curve in the direction sought with a large enough effect; inconclusive = small, poorly fitted or top-dose-only effect, or another doubt; inactive = no such curve, though single readings can be large; an effect the other way counts as inactive or inconclusive. Potency is the fitted concentration of half-maximal effect.

SMILES	FUS suppressor	TDP-43 yeast inh	Abeta yeast res	aSyn rescue
Cc1cccc2c(C(=O)N3CCN(c4ccccn4)CC3)cc(-c3cccc(Br)c3)nc12	?	17.8µM*	i	11.9%
Cn1cc(CN2CCC(C(=O)Nc3ccc(Oc4ccccc4F)cc3)CC2)cn1	i	-2.5%	i	-5.7%
COc1ccc(C(C#N)=Cc2ccccc2OC)cc1	i	20µM*	i	-9.1%
COc1ccccc1CNC(=O)CSc1nc(-c2ccccc2)cn1N	i	17.7%	i	-9.5%
Cc1ccc(C23CC4CC(CC(CC(=O)NC(C)(C)CO)(C4)C2)C3)cc1	i	35.5µM*	i	2.5%
Cc1cc(C)cc(NC(=S)NCc2cccs2)c1	/	5.1%	i	-4.0%
C[C@@]12C(=O)Nc3ccc(F)cc3C(=O)N1[C@H]1c3cc(Cl)ccc3OC[C@@H]1[C@@H]2c1ccccc1	i	17.8µM*	i	-3.0%
COCCCNc1nc2ccccc2nc1NS(=O)(=O)c1cccc(C)c1	i	14.1µM*	i	-5.5%
O=C(Cn1c(=O)cnc2ccccc21)Nc1ccccc1N1CCOCC1	i	-5.3%	i	-6.7%
C#CCOC(=O)Nc1cccn(Cc2c(Cl)cccc2Cl)c1=O	i	11.2µM*	i	-7.6%
CC(=O)Nc1ccc(NCN2C(=O)C3C4CCC(C4)C3C2=O)cc1 (stereo not drawn)	i	25.1µM*	i	3.7%
COC(=O)c1ccc(/C=C/C(=O)c2ccc(OC)cc2)cc1	i	-4.8%	i	1.4%
Cc1ccc(C)c(N2CCN(c3c(CN4CCCC4)c(=O)oc4ccccc34)CC2)c1	i	9.9%	i	/
CNC(=O)C[C@@H]1C(=O)N(C2CCCCC2)CC1(C)C	i	18.3%	i	-3.2%
COc1ccc(Cn2ccc3ccc(-c4ccc5ccn(C(=O)c6cccc(OC)c6)c5c4)cc32)cc1	i	/	/	/
CCc1ccc(-n2c(=O)c3c(C)c(C)sc3n(CC(=O)NCc3ccc(C)cc3)c2=O)cc1	i	6.9%	i	/
COCCN1C(=O)C(=O)/C(=C(/O)c2ccc(S(=O)(=O)N3CCOCC3)cc2)C1c1cccc(O)c1 (stereo not drawn)	i	-10.0%	i	4.4%
Oc1c(Cl)cc(Cl)cc1/C=N/Nc1ncc(Br)cn1	i	-1.3%	i	1µM*
Cc1ccc(OCCn2cnc3cc([N+](=O)[O-])ccc3c2=O)cc1	i	10µM*	i	7.4%
O=C(NCC(c1ccco1)S(=O)(=O)c1ccc(Cl)cc1)c1ccc(C(F)(F)F)cc1 (stereo not drawn)	i	15.8µM*	i	/
Cc1ccc(-c2noc(CSc3nnc(C)n3-c3ccc(C)c(C)c3)n2)cc1	i	35.5µM*	i	/
CCN1CCN(c2c(S(=O)(=O)c3ccc(OC)cc3)cnc3cc(OC)c(OC)cc23)CC1	i	19.1%	i	/
CCc1ccc2oc(=O)cc(CN3CCN(c4ccc(F)cc4)CC3)c2c1	i	19.3%	i	5.3%
COc1ccc(/C=C2/C(=O)N(CC3CCCO3)C(=S)N2C)c(OC)c1 (stereo not drawn)	i	-17.6%	i	0.6%
COc1cccc(-c2ncc3ccccc3c2COC(=O)c2cccs2)c1	i	35.5µM*	i	8.5%
SMILES	FUS suppressor	TDP-43 yeast inh	Abeta yeast res	aSyn rescue
Cc1cccc(Nc2nc(-c3ccc(O)c(O)c3)cs2)n1	i	5.2%	i	0.2%
O=S(=O)(NCC(c1cccs1)S(=O)(=O)c1ccccc1)c1ccc(F)c(C(F)(F)F)c1 (stereo not drawn)	i	?	i	/
COc1ccc(S(=O)(=O)NCC(c2cccs2)S(=O)(=O)c2ccccc2)cc1OC (stereo not drawn)	i	3.16µM*	i	/
CC(C)c1ccc(-n2cnn(-c3ncccc3[N+](=O)[O-])c2=O)cc1	i	11.2µM*	i	-3.0%
CCCCNC(=S)N1CCn2cccc2C1c1ccc(F)cc1 (stereo not drawn)	?	15.8µM*	i	7.3%
COc1ccc(-c2cc(C#N)nc(Oc3ccc(Cl)cc3)n2)cc1	/	0.0%	i	3.9%
c1ccc(-c2cc3c(N4CCN(c5ccccc5)CC4)ncnc3s2)cc1	i	28.2µM*	i	9.3%
Cc1ccc(C)c(S(=O)(=O)N2CCN(C(=O)Cc3sc(C)nc3-c3ccc(F)cc3)CC2)c1	/	18.0%	i	15.8µM*
CCN1CCCCC(NC(=O)c2ccccc2)C1=O (stereo not drawn)	i	/	/	/
Cc1ccc(S(=O)(=O)N2CCN(C(=O)Cc3ccccc3)CC2)cc1C	i	22.4%	i	-0.6%
O=C(CSc1ncccn1)NCc1ccc(F)cc1	i	15.8µM*	i	-0.8%
O=C(c1cccs1)N1CCN(c2cc(Cl)ccc2Cl)CC1	i	22.4µM*	i	-11.8%
Cc1cc2occ(CC(=O)N(C)CC(=O)Nc3c(C)cccc3C)c2cc1C	i	25.6%	i	9.4%
CN1CCN(C(c2ccccn2)c2cc(Cl)c3cccnc3c2O)CC1 (stereo not drawn)	i	-61.0%	i	?
COc1cc(CNC(=O)c2cnc(SC)nc2-c2ccccc2)cc(OC)c1OC	i	22.3%	i	/
Cc1nn(Cc2cccc(C(=O)Nc3ccn(Cc4c(F)c(F)cc(F)c4F)n3)c2)c(C)c1[N+](=O)[O-]	i	0.0%	i	-2.2%
CN(CC(=O)Nc1ccc(Br)cc1)S(=O)(=O)c1cccc2nsnc12	i	22.4µM*	i	/
CC1(C(=O)Nc2cccc3cccnc23)CCN1C(=O)Cc1ccc(Cl)cc1Cl (stereo not drawn)	i	20µM*	i	-2.8%
Cc1ccc(Cc2c(-c3ccc(F)cc3)nc3c(C)cc(Br)cn23)cc1	i	22.4µM*	i	2.8%
C=CCC[C@H](Cc1ccc(F)cc1)C(=O)OC[C@@H](Cc1c[nH]c2ccccc12)NC(=O)[C@@H](CC=C)CC(=O)N[C@@H](CO)Cc1ccccc1	i	-3.0%	i	4.9%
Cc1cc(C(=O)CCl)c(C)n1Cc1ccco1	i	10µM*	i	-30.8%
CCn1c(=O)c2sccc2n2c(CCC(=O)Nc3ccc(F)cc3)nnc12	i	0.0%	i	/
O=C(c1ccc(CS(=O)c2ccccc2Cl)o1)N1CCN(c2ccccc2F)CC1 (stereo not drawn)	i	12.6µM*	i	/
CCc1ccc2oc(C(=O)Nc3cccnc3)c(C)c2c1	i	-8.5%	i	-2.4%
Cc1nn(C)c(Nc2ccc(Br)cc2)c1Br	i	17.8µM*	?	?
Cc1cc(C)nc(SC2c3cccc4cccc(c34)C2NS(=O)(=O)c2ccccc2)n1 (stereo not drawn)	i	?	i	-1.7%
CC1=NOC(=O)/C1=C/c1ccc(O)c(Cl)c1	i	17.7%	i	-7.6%
COc1cc(C(O)c2nc(-c3cccc(C(C)C)c3)cs2)ccc1F (stereo not drawn)	i	22.4µM*	i	-19.7%
CCn1c(COc2ccc(C)cc2)nc2ccccc21	i	11.2µM*	i	5.6%
